In the supplement of paper PMC6555819:

Tests used:
Assay in all cases: PBM binding z-score (relative to random genomic background probes); higher = stronger binding; sequences stand for … in GC…GCGATTGACAGCGTAGAATGAAGG
[1] = test system: FXR:RXRa (NR concentration 270 nM, RXRa partner concentration 90 nM)
In short: (§1)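 Ligand-free nuclear receptor dimers were bound for 1 h to custom Agilent 4×180K protein-binding microarrays. Detection used antibodies against each partner (one per run). Binding z-scores rest on regression-normalized fluorescence, with random background probes as the reference.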

[2] = test system: LXRa:RXRa (NR concentration 270 nM, RXRa partner concentration 90 nM)
In short: as §1

[3] = test system: LXRa homodimer (NR concentration 270 nM)
In short: as §1

[4] = test system: LXRb:RXRa (NR concentration 270 nM, RXRa partner concentration 90 nM)
In short: as §1

[5] = test system: LXRb homodimer (NR concentration 270 nM)
In short: as §1

[6] = test system: PPARa:RXRa (NR concentration 270 nM, RXRa partner concentration 90 nM)
In short: as §1

[7] = test system: PPARg:RXRa (NR concentration 180 nM, RXRa partner concentration 90 nM)
In short: as §1

[8] = test system: PPARg:RXRa 270nM:90nM, anti-RXR (NR concentration 270 nM, RXRa partner concentration 90 nM)
In short: as §1

[9] = test system: PPARg:RXRa 30nM:10nM, anti-RXR (NR concentration 30 nM, RXRa partner concentration 10 nM)
In short: as §1

[10] = test system: PPARg:RXRa 90nM:30nM, anti-RXR (NR concentration 90 nM, RXRa partner concentration 30 nM)
In short: as §1

[11] = test system: PPARg:RXRa DBDmut IVT, anti-RXR (DBD mutation: RXRa K156A/R161A, NR concentration 270 nM, RXRa partner concentration 90 nM)
In short: as §1

[12] = test system: PPARg:RXRa IVT, anti-PPARg (NR concentration 270 nM, RXRa partner concentration 90 nM)
In short: as §1

[13] = test system: PPARg DBDmut:RXRa IVT, anti-PPARg (DBD mutation: PPARg1 K132A/R137A, NR concentration 270 nM, RXRa partner concentration 90 nM)
In short: as §1

[14] = test system: PPARg DBDmut IVT, anti-PPARg (DBD mutation: PPARg1 K132A/R137A, NR concentration 270 nM)
In short: as §1

[15] = test system: PPARg homodimer (NR concentration 180 nM)
In short: as §1

[16] = test system: PXR:RXRa (NR concentration 270 nM, RXRa partner concentration 90 nM)
In short: as §1

[17] = test system: PXR homodimer (NR concentration 270 nM)
In short: as §1

[18] = test system: RARa:RXR (NR concentration 270 nM, RXRa partner concentration 90 nM)
In short: as §1

[19] = test system: RARa homodimer (NR concentration 270 nM)
In short: as §1

[20] = test system: RARb:RXRa (NR concentration 270 nM, RXRa partner concentration 90 nM)
In short: as §1

Sequence | PBM binding z-score [1] | PBM binding z-score [2] | PBM binding z-score [3] | PBM binding z-score [4] | PBM binding z-score [5] | PBM binding z-score [6] | PBM binding z-score [7] | PBM binding z-score [8] | PBM binding z-score [9] | PBM binding z-score [10] | PBM binding z-score [11] | PBM binding z-score [12] | PBM binding z-score [13] | PBM binding z-score [14] | PBM binding z-score [15] | PBM binding z-score [16] | PBM binding z-score [17] | PBM binding z-score [18] | PBM binding z-score [19] | PBM binding z-score [20]
CGAACGAGGGCATTAGTTGATAGCAAATGCCGAT | 0.0908 | -0.0116 | -0.501 | -0.0875 | -0.766 | 0.595 | 0.83 | 0.432 | 0.0228 | -0.0505 | 2.78 | 1.35 | -1.12 | -0.313 | -0.0468 | 0.174 | 0.377 | 0.239 | -0.278 | 1.51
GGAACGAGGGCAAAGATGATAGCATCTGTCGACG | 0.376 | 0.281 | -0.604 | 0.258 | -0.642 | 2.65 | 3.63 | 4.6 | 2.92 | 4.39 | 3.87 | 3.02 | -0.58 | 0.0962 | 0.289 | 0.215 | -0.309 | 0.189 | -0.373 | 1.98
CCTACTGGGCCAGGAAAGGTCATTGATTCAGTGA | 3.42 | 4.12 | 3.32 | 3.74 | -0.202 | 4.18 | 1.95 | 3.03 | 0.929 | 2.15 | 2.65 | 3.05 | -0.225 | -1.01 | 2.36 | 4.78 | 0.786 | 4.87 | 0.0596 | 3.71
CCTGACAGGTGAAAGGTAACTCAGTCTGGTACGC | 0.803 | 0.991 | -0.258 | 0.923 | -0.669 | 3.38 | 5.7 | 6.09 | 4 | 5.75 | 2.33 | 2.82 | -0.213 | -0.0292 | 0.546 | 0.876 | -0.396 | 1.84 | 0.115 | 1.3
CCTACAGGGCCACGAAAGGTCATTGATTCAGTGA | 4.09 | 5.83 | 4.74 | 4.54 | 0.292 | 4.51 | 1.86 | 3.15 | 0.825 | 2.22 | 0.816 | 1.87 | -0.216 | -0.41 | 2.63 | 5.61 | 1.86 | 5.07 | 1.07 | 4.32
AGTCAAGGTTCATCTAGGTAACGTAAGATATGCT | 5.36 | 4.13 | 1.89 | 2.57 | 0.451 | 3.64 | 3.69 | 3.68 | 1.41 | 2.98 | 1.12 | 3.01 | 1.11 | 1.06 | 1.29 | 2.48 | 1.61 | 2.88 | 0.372 | 2.99
CAAACTAGGTCACAGAGGTCAAATTCCGTGCGTA | 7.61 | 6.88 | 8.33 | 6.71 | 3.6 | 6.59 | 10.5 | 8.65 | 7.13 | 8.61 | 8.77 | 8.98 | 8.04 | 3.55 | 6.47 | 7.14 | 12.3 | 7.83 | 3.22 | 5.4
